# Assay results taken from PubChem BioAssay (NCATS).
# “And” between values parts separate entries of the source, which are not always exact repeats. Identical values can stand only once. Values without a mark were called inactive. Inconclusive results are not listed. The source made the active and inactive calls. Unless noted, calls come from the whole dose curve; as a rule, active = well fitted inhibition curve with a large enough effect; inconclusive = small, poorly fitted or top-dose-only effect; inactive = flat fitted curve, though single readings scatter.
# Tests used:
# [1] = Drug repurposing screens with cells derived from glioblastoma tumor samples (AID 1345199); settings: GBM patient neurospheres viability, ATP luminescence, 48 h; note: nearly all actives have a fitted effect of over 40% in size; note: potency is the fitted concentration of half-maximal effect; for activity, negative = cell killing: % is set by controls: 0 for no effect and ±100 for the full control effect
# Summary of the method: (§1)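 Four patient lines of CD133+ GBM neurospheres were screened at several concentrations; hits were retested in those lines plus three slower-growing GBM lines, using 48-hour treatment and ATP-based viability.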
# astro = control astrocytes; test: as above; settings: viability, ATP luminescence, 48 h; series mostly up to 45.9 µM
# Summary of the method: as §1
# [2] = target: Nuclear receptor subfamily 1 group I member 2 (Rattus norvegicus) (UniProt Q9R1A7); test: qHTS assay for small molecule activators of the rat pregnane X receptor (rPXR) signaling pathway (AID 651751; call rule not given here; note: 0% is about no effect); settings: rPXR reporter cells, luciferase (One-Glo), 24 h
# Chain of Nuclear receptor subfamily 1 group I member 2 (Rattus norvegicus) (Q9R1A7 whole entry, looked up): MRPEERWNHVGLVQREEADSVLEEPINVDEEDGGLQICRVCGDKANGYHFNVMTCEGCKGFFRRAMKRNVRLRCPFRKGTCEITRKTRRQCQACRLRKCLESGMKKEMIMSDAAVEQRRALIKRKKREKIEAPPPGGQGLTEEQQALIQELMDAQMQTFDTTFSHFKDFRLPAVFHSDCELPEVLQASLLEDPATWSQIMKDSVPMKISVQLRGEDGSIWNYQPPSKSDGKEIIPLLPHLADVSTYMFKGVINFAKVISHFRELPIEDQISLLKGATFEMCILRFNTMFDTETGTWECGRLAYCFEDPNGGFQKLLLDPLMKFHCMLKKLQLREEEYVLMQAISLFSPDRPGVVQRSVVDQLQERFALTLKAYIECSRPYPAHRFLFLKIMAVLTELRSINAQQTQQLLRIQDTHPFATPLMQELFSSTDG
# [3] = qHTS assay for small molecule activators of the human pregnane X receptor (PXR) signaling pathway (AID 720659; call rule not given here; note: 0% is about no effect); settings: DPX-2 HepG2 CYP3A4-luciferase, 24 h; series mostly up to 92.3 µM
# [4] = at 45.9 µM (top of the series), tumour line B
# [5] = at 45.9 µM (top of the series), tumour line D
# [6] = at 46.1 µM (top of the series), tumour line C
SMILES,"activity, negative = cell killing [1, 4]","activity, negative = cell killing [1, 5]","activity, negative = cell killing [1, 6]",Potency (astro),max response [2],outcome [3],Potency ([1]; tumour line D),"activity, negative = cell killing ([1]; at 46 µM (top of the series), tumour line A)",Potency ([1]; tumour line A)
CN[C@H](CC(C)C)C(=O)N[C@H]1C(=O)N[C@@H](CC(N)=O)C(=O)N[C@H]2C(=O)N[C@H]3C(=O)N[C@H](C(=O)N[C@@H](C(=O)O)c4cc(O)cc(O)c4-c4cc3ccc4O)[C@H](O)c3ccc(c(Cl)c3)Oc3cc2cc(c3O[C@@H]2O[C@H](CO)[C@@H](O)[C@H](O)[C@H]2O[C@H]2C[C@](C)(N)C(O)[C@H](C)O2)Oc2ccc(cc2Cl)[C@H]1O (some centres undefined),-21.4% and -13.5%,-14.4% and -8.53%,-11% and 8.66%,inactive,–,–,–,–,–
CC1=CC(=O)NS(=O)(=O)O1,-5.56%,0.134%,-19.5%,–,4.96% and 0.0631%,inactive,–,–,–
CCCCC/C=C\C/C=C\C/C=C\CCCCC(=O)O,-11.2%,2.8%,1.83%,inactive,–,–,–,–,–
CC(C)(C)CC(C)(C)c1ccc(OCCO)cc1,-26.2%,–,-20.5%,35.5 µM (active),-14.4%,–,10 µM (active),–,–
NC(=O)Oc1ccc(Cc2ccccc2)cc1,-5.11%,-13.8%,-22.5%,inactive,–,–,–,–,–
C=CC(C)(O)CC/C=C(\C)CCC=C(C)C (centres undefined),-7.36%,-9.56%,–,inactive,14.8%,–,–,-15.8%,–
CO[C@H]1C[C@H](O[C@@H]2/C(C)=C/C[C@@H]3C[C@@H](C[C@]4(CC[C@H](C)[C@@H](C5CCCCC5)O4)O3)OC(=O)[C@@H]3C=C(C)/C(=N/O)[C@H]4OC/C(=C\C=C\[C@@H]2C)[C@]43O)O[C@@H](C)[C@@H]1O,–,–,-8.72%,inactive,–,–,20 µM (active),–,10 µM (active)
CC(=NCc1ccccc1)c1ccccc1O,-12.5%,-14.9%,6.85%,inactive,–,–,–,–,–
CO[C@@H]1[C@H](OC(=O)/C=C/C=C/C=C/C=C/C(=O)O)CC[C@]2(CO2)[C@H]1[C@@]1(C)O[C@@H]1CC=C(C)C,2.14%,-9.21%,4.82%,inactive,-5.29%,inactive,–,–,–
CO/N=C(/C(=O)N[C@@H]1C(=O)N2C(C(=O)O)=C(COC(N)=O)CS[C@H]12)c1ccco1,3.13% and -9.26%,-9.35% and -16.7%,6.13% and -0.48%,inactive,-2.68%,inactive,–,–,–
O=C(O)/C=C/C(=O)Nc1ccc(S(=O)(=O)Nc2nccs2)cc1,-4.39%,-8.87%,-5.24%,inactive,–,–,–,–,–
OC[C@H]1O[C@@](CO)(O[C@H]2O[C@H](CO)[C@@H](O)[C@H](O)[C@H]2O)[C@@H](O)[C@@H]1O,-5.09%,-14.4%,-22.3%,inactive,1.07%,inactive,–,–,–
CC(C)C[C@@H](NC(=O)[C@@H](O)[C@H](N)Cc1ccccc1)C(=O)O,-12.5%,-2.21%,-22.2%,inactive,–,–,–,–,–
OC[C@H]1O[C@@H](O[C@H]2[C@H](O)[C@@H](O)[C@H](O)O[C@@H]2CO)[C@H](O)[C@@H](O)[C@@H]1O,-9.2%,6.26%,-13.5%,inactive,–,–,–,–,–
ClC(Cl)Cl,0.236%,-13.8%,-5.54%,inactive,-6.93%,inactive,–,–,–
CC(C)(C)C(=O)OCC(=O)[C@H]1CC[C@H]2[C@@H]3CCC4=CC(=O)CC[C@]4(C)[C@H]3CC[C@]12C,-7.01%,-7.34%,0.589%,inactive,–,–,–,–,–
CC(O)[C@H]1CC[C@H]2[C@@H]3CC[C@@H]4C[C@@H](O)CC[C@]4(C)[C@H]3CC[C@]12C (some centres undefined),-13.1%,-23.2%,18.8%,inactive,–,–,–,–,–
